# Measurements from paper PMC5540273 (PLoS ONE, 2017).
# Key:
# Conditions in all cases: concentration: 1 μM,replicates: in singlicate; n = 1
# HASPIN = tested on: T1, HASPIN
# T1 construct: gene GSG2
# HCK = tested on: HCK
# HIPK1 = tested on: HIPK1
# HIPK2 = tested on: HIPK2
# HIPK3 = tested on: HIPK3
# HIPK4 = tested on: HIPK4
# HPK1 = tested on: HPK1
# HUNK = tested on: HUNK
# ICK = tested on: ICK
# IGF1R = tested on: IGF1R
# IKK-alpha = tested on: T2, IKK-alpha
# T2 construct: gene CHUK
# IKK-beta = tested on: T3, IKK-beta
# T3 construct: gene IKBKB
# IKK-epsilon = tested on: T4, IKK-epsilon
# T4 construct: gene IKBKE
# INSRR = tested on: INSRR
# INSR = tested on: INSR
# IRAK1 = tested on: IRAK1
# IRAK3 = tested on: IRAK3
# IRAK4 = tested on: IRAK4
# ITK = tested on: ITK
# [1] = tested on: JAK1(JH1domain-catalytic)
# 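Note: KINOMEscan kinase panel screen.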
Structure (SMILES),%Inh (HASPIN) [%],%Inh (HCK) [%],%Inh (HIPK1) [%],%Inh (HIPK2) [%],%Inh (HIPK3) [%],%Inh (HIPK4) [%],%Inh (HPK1) [%],%Inh (HUNK) [%],%Inh (ICK) [%],%Inh (IGF1R) [%],%Inh (IKK-alpha) [%],%Inh (IKK-beta) [%],%Inh (IKK-epsilon) [%],%Inh (INSRR) [%],%Inh (INSR) [%],%Inh (IRAK1) [%],%Inh (IRAK3) [%],%Inh (IRAK4) [%],%Inh (ITK) [%],%Inh [1] [%]
O=C(Nc1ccccc1)c1cccc(Oc2ccc3nccn3n2)c1,15,15,0,0,0,32,0,0,63,0,0,0,91.5,86,0,25,3,21,0,0
CN(c1cccc(CNc2nc(Nc3ccc4c(c3)CC(=O)N4)ncc2C(F)(F)F)c1)S(C)(=O)=O,0,0,39,11,0,14,19,0,0,34,24,14,19,21,48,48,22,0,26,43
CC(C)c1nc(-c2cccc(NS(=O)(=O)c3ccccc3)c2)c(-c2ccnc(Nc3ccc4c(c3)CN(C)CC4)n2)s1 [GSK1649598],0,99.7,75,58,69,93.6,88,3,36,0,2,15,42,0,35,65,10,16,47,25
Cc1cccc2c(-c3ccncc3)c(-c3ccc(F)cc3)nn12.Cl [GW461487],2,0,0,0,19,0,28,5,0,0,0,0,21,0,0,9,0,0,5,8
Cn1ccc2ncnc(Oc3ccc(NC(=O)Nc4cccc(C(F)(F)F)c4)c(Cl)c3)c21,0,47,26,15,0,17,39,2,0,0,53,19,6,0,16,0,0,0,1,0
CS(=O)(=O)Nc1ccc(-c2ccnc3[nH]ccc23)cc1 [GSK993273],78,0,56,8,73,34,38,0,6,2,89,99.1,34,0,0,61,49,24,13,70
C[C@@H](Oc1cc(-n2cnc3ccc(-c4ccncc4)cc32)sc1C(N)=O)c1ccccc1Cl [GSK483724],87,0,33,19,59,69,64,0,45,19,7,13,24,0,0,49,81,17,22,0
NC(=O)Nc1sc(-c2ccc(F)cc2)cc1C(N)=O [GW789449],3,47,40,34,31,2,48,0,15,2,78,100,0,10,37,41,15,12,26,91.4
CNC(=O)c1ccccc1Nc1nc(Nc2cccc(CS(C)(=O)=O)c2)ncc1C.O=CO [GSK1520489],52,99.2,93.5,88,92.7,97.2,96.8,0,20,90.7,61,37,73,92.6,96,99.7,98.3,98.1,100,84
C[C@@H]1CNc2c(sc3ccc4nc(-c5ccc(O)cc5)ccc4c23)C(=O)N1,48,35,41,46,21,0,6,5,0,0,27,24,14,0,7,97.1,14,14,3,0
C[C@@H]1CNc2c(sc3ccc4nc(-c5ccncc5)ccc4c23)C(=O)N1,70,21,37,3,4,0,0,7,0,0,14,0,0,0,0,78,42,0,0,0
CN1CCN(CCNc2nc3cc(Oc4ccc(NC(=O)Nc5cc(C(F)(F)F)ccc5F)cc4)ccc3[nH]2)CC1.Cl.Cl [GW768504],0,11,19,0,0,66,3,41,0,0,0,0,14,0,5,0,5,0,0,28
COc1cc(Nc2nccc(N3CCC(NC(=O)c4cccc(C#N)c4)C3)n2)cc(OC)c1OC (stereo not shown) [GSK1379751],8,0,0,0,3,0,45,0,0,0,19,0,5,0,0,58,70,15,0,0
CCn1c(-c2nonc2N)nc2cncc(CNC3CCNCC3)c21.Cl [SB-747651],73,0,0,0,48,0,35,0,16,13,39,27,5,0,14,56,0,41,9,15
CS(=O)c1ccc(-c2coc3ccc(-c4n[nH]c(=O)o4)cc23)cc1 (stereo not shown),50,0,99.6,100,99.6,93.6,1,11,29,13,8,0,0,1,17,55,0,28,0,1
Cc1ccc(Nc2ccnc(Nc3ccc4c(c3)CS(=O)(=O)C4)n2)cc1O.Cl [GW579362],0,90,26,0,28,44,62,8,28,56,62,87,91,22,53,99.1,91,87,38,92.4
CC(C)S(=O)(=O)N1CCN(Cc2ccc3c(c2)nc(NC(=O)c2ccsc2)n3C[C@H](O)c2ccccc2)CC1 [GW635815],17,37,34,20,1,0,39,0,0,29,20,13,52,27,67,90,49,80,97.6,5
c1ccc(Oc2ccc(Nc3ccnc4ccc(-c5ccccn5)cc34)cc2)cc1 [GW407034],0,71,0,0,0,0,25,0,16,5,9,14,11,0,5,22,13,25,13,22
Cl.Cl.NC[C@H](CC1CCCCC1)NC(=O)c1ccc(-c2ccnc3[nH]ccc23)s1 [GSK1581428],88,0,98.7,96.1,98.9,94.2,78,0,11,0,31,72,31,100,5,57,13,6,5,56
CCNCC(Cc1ccccc1)NC(=O)c1cc(Br)c(-c2ccnc3[nH]ccc23)s1.Cl.Cl (stereo not shown) [GSK1383280],88,0,46,18,48,92.5,51,0,18,23,3,33,19,0,0,42,36,17,14,36
